Read-out in assay [1]: CD69, CD69 (gene 969)
The assay is described as follows: BSK_SAg_CD69: BioMAP Diversity Plus: SAg Assay for CD69 Biomarker Activity (AID 2283089).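 For AC50: cell surface CD69 protein quantified by ELISA with fluorescence detection.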 Particulars: primary human HUVEC with PBMC; actives raise or lower the signal. Put shortly: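 Primary human vascular co-culture (umbilical vein endothelium with peripheral blood mononuclear cells) exposed to test chemical for 24 h. CD69 levels quantified by fluorescence ELISA; DMSO served as negative control for bidirectional fitting.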

Read-out in assay [2]: Monocyte Chemoattractant Protein-1 (MCP1), CCL2 (gene 6347)
The assay is described as follows: BSK_SAg_MCP1: BioMAP Diversity Plus: SAg Assay for Monocyte Chemoattractant Protein-1 (MCP1) Biomarker Activity (AID 2283090). To be noted: primary human HUVEC with PBMC; actives raise or lower the signal. The method in brief: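 MCP-1 levels in the endothelial–PBMC SAg co-culture were quantified by ELISA at 24 h post-dosing; both increases and decreases versus DMSO scored. Cytotoxicity monitored by SRB total protein in parallel cultures.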

Read-out in assay [3]: E-selectin (Homo sapiens) (UniProt P16581)
The assay is described as follows: BSK_SAg_Eselectin: BioMAP Diversity Plus: SAg Assay for Eselectin Biomarker Activity (AID 2283091). Particulars: primary human HUVEC with PBMC; actives raise or lower the signal. Put shortly: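 Cell-surface E-selectin is read by ELISA at 24 h in the SAg co-culture of HUVEC and PBMC. Curves are fitted in both directions relative to DMSO. Parallel SRB total-protein staining tracks overt toxicity.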

Read-out in assay [4]: Monokine induced gamma interferon (MIG), CXCL9 (gene 4283)
The assay is described as follows: BSK_SAg_MIG: BioMAP Diversity Plus: SAg Assay for Monokine induced gamma interferon (MIG) Biomarker Activity (AID 2283092). Particulars: primary human HUVEC with PBMC; actives raise or lower the signal. The method in brief: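 Endothelial cells and PBMC were co-cultured, exposed to test chemicals, and sampled 24 h later. MIG was measured by ELISA, and responses were fitted in both directions relative to DMSO.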

A short description of assay [5]: BSK_SAg_PBMCCytotoxicity: PBMC Cytotoxicity Assessment in the BioMAP Diversity Plus: SAg Assay (AID 2283093).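 For AC50: PBMC superantigen activated with SEB plus TSST-1 one hour after compound addition.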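 Note: PBMC viability measured as Alamar Blue reduction fluorescence at 546/580 nm; fitted both ways against DMSO so a hit may be loss or gain of signal.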 Particulars: primary human HUVEC with PBMC. Put shortly: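 HUVEC/PBMC co-culture; PBMC exposed to chemical 1 h before SEB and TSST-1 activation (20 ng/mL each), incubated 90 h, then Alamar Blue 6 h, fluorescence 546/580 nm. Bidirectional fit versus DMSO baseline.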

Read-out in assay [6]: Interleukin-8 (IL8), CXCL8 (gene 3576)
The assay is described as follows: BSK_SAg_IL8: BioMAP Diversity Plus: SAg Assay for Interleukin-8 (IL8) Biomarker Activity (AID 2283094). Particulars: primary human HUVEC with PBMC; actives raise or lower the signal. The method in brief: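 In this co-culture of human umbilical vein endothelium with peripheral blood mononuclear cells, IL-8 is assayed by ELISA at 24 h. DMSO serves as baseline for bidirectional curve fitting.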

Assay [7] is described as follows: BSK_SAg_Proliferation: Cell Proliferation Assessment in the BioMAP Diversity Plus: SAg Assay (AID 2283095).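 Note: relative cell number as total protein by SRB absorbance in sub-confluent culture.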 To be noted: primary human HUVEC with PBMC. Put shortly: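 Readout is SRB-stained protein (560 nm) in a primary human HUVEC and PBMC co-culture; sub-confluent cultures are read at 96 h. Activity is fitted bidirectionally using DMSO as baseline.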
Assay [8] can be described thus: BSK_SAg_SRB: Viability Assessment in the BioMAP Diversity Plus: SAg Assay (AID 2283096).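 Note: cells read one day after compound addition; hits may be either gain or loss of signal compared with DMSO.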 Particulars: primary human HUVEC with PBMC. Put shortly: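 Human umbilical vein endothelial cells co-cultured with PBMC, read 24 h after compound dosing. Total protein measured by sulforhodamine B staining (0.1% SRB after 10% TCA fixation, absorbance 560 nm); bidirectional fit versus DMSO baseline.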

Assay [9] concerns the target human CYP2D6, CYP2D6 (gene 1565) (UniProt P10635). The assay is described as follows: NVS_ADME_hCYP2D6: NovaScreen (NVS) CYP450-related Enzyme Activity (ADME) Assay for human CYP2D6 (AID 2283107; active = hit-call score of the fitted dose curve at least 0.9, where 1 is the maximum). Put shortly: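 Fluorescence readout of recombinant CYP2D6 (insect-cell derived) activity after 1 h incubation with test chemical. Acetonitrile served as baseline, loss-of-signal direction. Single-concentration duplicate screening at 10 uM preceded concentration-response retesting.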

In assay [10] the target is Cytochrome P450 2C19 (Homo sapiens) (UniProt P33261). The assay is described as follows: NVS_ADME_hCYP2C19: NovaScreen (NVS) CYP450-related Enzyme Activity (ADME) Assay for human CYP2C19 (AID 2283113; active = hit-call score of the fitted dose curve at least 0.9, where 1 is the maximum;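 for AC50: potency for inhibition seen as loss of fluorescent signal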). The method in brief:
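Compounds first screened in duplicate at 10 uM, then confirmed in concentration series. Insect-cell-expressed human CYP2C19 turned over a fluorogenic substrate, and fluorescence was read after 1 h. Inhibition taken as signal loss relative to acetonitrile.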

The target in assay [11] is human CYP19A1, CYP19A1 (gene 1588) (UniProt P11511). As to the kind of experiment: NVS_ADME_hCYP19A1: NovaScreen (NVS) CYP450-related Enzyme Activity (ADME) Assay for human CYP19A1 (AID 2283098; active = hit-call score of the fitted dose curve at least 0.9, where 1 is the maximum). Put shortly: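 Recombinant enzyme in a cell-free format, read 0.5 h after dosing by fluorescence from a fluorogenic substrate. Loss of signal was fitted against acetonitrile as baseline. Primary screen in duplicate at 10 uM, actives then tested in concentration series.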
human CYP19A1, CYP19A1 (gene 1588), sequence (P11511 whole entry, looked up): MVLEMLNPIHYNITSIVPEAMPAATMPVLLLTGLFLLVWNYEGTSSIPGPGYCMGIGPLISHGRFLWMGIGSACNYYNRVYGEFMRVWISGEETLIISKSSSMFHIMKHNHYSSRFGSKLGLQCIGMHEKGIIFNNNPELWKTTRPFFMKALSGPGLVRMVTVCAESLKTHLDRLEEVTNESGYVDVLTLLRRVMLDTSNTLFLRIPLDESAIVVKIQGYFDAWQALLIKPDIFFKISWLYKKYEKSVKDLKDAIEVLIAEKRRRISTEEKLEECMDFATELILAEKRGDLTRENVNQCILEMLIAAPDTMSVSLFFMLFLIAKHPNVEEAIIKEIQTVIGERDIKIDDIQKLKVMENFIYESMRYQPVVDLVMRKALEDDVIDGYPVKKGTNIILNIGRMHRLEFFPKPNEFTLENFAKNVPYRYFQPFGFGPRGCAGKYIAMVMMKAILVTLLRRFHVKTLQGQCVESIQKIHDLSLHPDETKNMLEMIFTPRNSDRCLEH

Assay [12] deals with Cytochrome P450 3A4 (Homo sapiens) (UniProt P08684). As to the kind of experiment: NVS_ADME_hCYP3A4: NovaScreen (NVS) CYP450-related Enzyme Activity (ADME) Assay for human CYP3A4 (AID 2283110; active = hit-call score of the fitted dose curve at least 0.9, where 1 is the maximum). Put shortly: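 Cell-free recombinant enzyme expressed in insect cells; fluorescent substrate turnover read after 0.33 h, acetonitrile as negative control. Primary screen in duplicate at 10 uM, actives then tested in concentration series.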
Cytochrome P450 3A4 (Homo sapiens), sequence (P08684 whole entry, looked up): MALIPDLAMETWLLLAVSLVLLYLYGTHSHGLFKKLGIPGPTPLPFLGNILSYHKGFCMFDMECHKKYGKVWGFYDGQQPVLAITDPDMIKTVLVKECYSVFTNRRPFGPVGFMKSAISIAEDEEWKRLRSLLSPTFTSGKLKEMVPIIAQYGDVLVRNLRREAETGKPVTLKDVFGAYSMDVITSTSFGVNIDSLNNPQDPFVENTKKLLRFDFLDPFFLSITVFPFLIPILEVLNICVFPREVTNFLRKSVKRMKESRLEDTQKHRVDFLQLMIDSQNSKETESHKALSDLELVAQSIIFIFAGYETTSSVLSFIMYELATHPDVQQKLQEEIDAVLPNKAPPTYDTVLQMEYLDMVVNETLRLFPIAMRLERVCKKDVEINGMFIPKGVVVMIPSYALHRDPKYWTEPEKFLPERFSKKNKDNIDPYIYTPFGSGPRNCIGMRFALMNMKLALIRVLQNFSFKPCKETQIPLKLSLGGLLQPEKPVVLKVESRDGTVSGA

The target in assay [13] is human CYP2C9, CYP2C9 (gene 1559) (UniProt P11712). As to the kind of experiment: NVS_ADME_hCYP2C9: NovaScreen (NVS) CYP450-related Enzyme Activity (ADME) Assay for human CYP2C9 (AID 2283108; active = hit-call score of the fitted dose curve at least 0.9, where 1 is the maximum). Put shortly: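 Recombinant human CYP2C9 expressed in SF9 cells, fluorogenic substrate, fluorescence read 0.75 h after dosing. Chemicals first run in duplicate at 10 uM, with actives followed in concentration series; loss of signal versus acetonitrile baseline.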
human CYP2C9, CYP2C9 (gene 1559), sequence (P11712 whole entry, looked up): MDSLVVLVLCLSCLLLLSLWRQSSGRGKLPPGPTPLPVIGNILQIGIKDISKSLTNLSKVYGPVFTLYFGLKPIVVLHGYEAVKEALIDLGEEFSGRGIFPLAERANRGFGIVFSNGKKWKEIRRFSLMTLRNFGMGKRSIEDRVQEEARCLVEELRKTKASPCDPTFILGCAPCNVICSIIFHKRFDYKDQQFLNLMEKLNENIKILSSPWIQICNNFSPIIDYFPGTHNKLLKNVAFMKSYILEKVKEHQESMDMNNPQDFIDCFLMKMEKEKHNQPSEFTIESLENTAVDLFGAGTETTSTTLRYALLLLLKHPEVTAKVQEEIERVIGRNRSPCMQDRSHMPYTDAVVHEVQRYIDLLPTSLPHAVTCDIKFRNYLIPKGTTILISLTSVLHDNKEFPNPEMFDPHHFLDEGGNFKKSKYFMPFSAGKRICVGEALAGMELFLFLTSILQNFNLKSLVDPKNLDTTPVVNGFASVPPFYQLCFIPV

The target of assay [14] is Cytochrome P450 2C18 (Homo sapiens) (UniProt P33260). The assay is described as follows: NVS_ADME_hCYP2C18: NovaScreen (NVS) CYP450-related Enzyme Activity (ADME) Assay for human CYP2C18 (AID 2283103). The method in brief:
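Cell-free recombinant human CYP2C18 with fluorogenic substrate; fluorescence intensity read 0.5 h after dosing. Single-point screen at 10 uM in duplicate, then concentration-response up to 20 uM; loss of signal fitted against acetonitrile baseline.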

Structures are written as SMILES. Results filed as inconclusive are left out. Calls of active or inactive are those of the source. Rule for the calls, unless noted: active = hit-call score of the fitted dose curve at least 0.9, where 1 is the maximum; inactive = score below 0.9.

E-selectin (Homo sapiens), sequence (P16581 whole entry, looked up): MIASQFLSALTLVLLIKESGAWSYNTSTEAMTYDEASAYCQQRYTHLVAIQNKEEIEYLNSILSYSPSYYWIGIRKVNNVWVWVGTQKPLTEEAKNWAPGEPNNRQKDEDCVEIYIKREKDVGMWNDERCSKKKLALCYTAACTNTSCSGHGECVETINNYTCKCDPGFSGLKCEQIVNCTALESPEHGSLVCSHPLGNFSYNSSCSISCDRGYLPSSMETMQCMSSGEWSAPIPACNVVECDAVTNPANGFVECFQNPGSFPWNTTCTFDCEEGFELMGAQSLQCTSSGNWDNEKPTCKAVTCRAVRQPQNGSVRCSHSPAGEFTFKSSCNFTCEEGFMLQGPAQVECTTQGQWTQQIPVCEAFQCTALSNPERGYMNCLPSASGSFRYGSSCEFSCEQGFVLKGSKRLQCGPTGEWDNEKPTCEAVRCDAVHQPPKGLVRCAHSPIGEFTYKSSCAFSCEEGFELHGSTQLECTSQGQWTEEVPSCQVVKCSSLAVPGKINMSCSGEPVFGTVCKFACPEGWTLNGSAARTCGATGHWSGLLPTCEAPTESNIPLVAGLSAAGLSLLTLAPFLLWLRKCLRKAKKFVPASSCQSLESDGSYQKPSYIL
human CYP2D6, CYP2D6 (gene 1565), sequence (P10635 whole entry, looked up): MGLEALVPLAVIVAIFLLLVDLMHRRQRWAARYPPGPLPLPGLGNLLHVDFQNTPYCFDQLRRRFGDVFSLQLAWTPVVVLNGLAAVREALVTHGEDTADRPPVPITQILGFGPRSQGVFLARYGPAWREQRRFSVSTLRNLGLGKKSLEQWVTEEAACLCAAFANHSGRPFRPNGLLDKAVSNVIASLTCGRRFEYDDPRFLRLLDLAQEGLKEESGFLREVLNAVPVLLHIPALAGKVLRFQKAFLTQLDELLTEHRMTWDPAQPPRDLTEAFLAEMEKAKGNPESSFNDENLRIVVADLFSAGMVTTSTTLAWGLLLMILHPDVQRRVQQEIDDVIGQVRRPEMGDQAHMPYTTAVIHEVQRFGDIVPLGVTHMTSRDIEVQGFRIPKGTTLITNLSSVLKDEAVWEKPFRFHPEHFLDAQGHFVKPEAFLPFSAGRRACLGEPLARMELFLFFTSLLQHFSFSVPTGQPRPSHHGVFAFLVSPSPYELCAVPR
Cytochrome P450 2C18 (Homo sapiens), sequence (P33260 whole entry, looked up): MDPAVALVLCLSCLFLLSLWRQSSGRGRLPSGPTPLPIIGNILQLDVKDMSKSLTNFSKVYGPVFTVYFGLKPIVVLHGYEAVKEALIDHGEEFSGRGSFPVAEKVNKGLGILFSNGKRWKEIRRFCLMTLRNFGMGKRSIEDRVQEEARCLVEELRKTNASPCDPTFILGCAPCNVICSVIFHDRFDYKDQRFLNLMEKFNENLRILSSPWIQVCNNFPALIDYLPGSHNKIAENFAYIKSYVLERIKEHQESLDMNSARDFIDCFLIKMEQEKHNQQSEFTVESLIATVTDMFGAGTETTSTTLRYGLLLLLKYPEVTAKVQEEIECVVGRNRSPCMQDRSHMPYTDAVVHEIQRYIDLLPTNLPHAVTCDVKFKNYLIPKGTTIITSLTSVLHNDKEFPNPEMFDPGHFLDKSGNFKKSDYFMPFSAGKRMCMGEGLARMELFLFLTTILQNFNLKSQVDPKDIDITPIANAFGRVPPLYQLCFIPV

Regarding `CS(=O)(=O)c1cc(C(F)(F)F)ccc1C(=O)c1cnoc1C1CC1`, the result in assay [1], in assay [2], in [3], in assay [4], in [5] and in assay [6] was inactive. Also, the outcome in [7], in assay [8] and in [9] was inactive.
As for `Cc1nc(N(C)C)nc(OC(=O)N(C)C)c1C`, the result in [1], in assay [2], in [3], in assay [4], in assay [5] and in assay [6] was inactive. Besides, the result in [7] and in [8] was inactive.
With `CNC(=O)N(C)c1nnc(C(C)(C)C)s1`, the result in [1], in [2], in [3], in assay [4], in assay [5] and in assay [6] was inactive. The result in [7] and in [8] was inactive.
`COCC(C)N(C(=O)CCl)c1c(C)csc1C` (stereo not given): the outcome in [1], in assay [2], in [4], in assay [5], in assay [7] and in assay [8] was inactive. Also, in [3], the AC50 is 10.7 µM (active).
As to `COP(=O)(OC)O/C(C)=C/C(=O)N(C)C`, the result in assay [1], in [2], in [3], in [4], in [5] and in assay [6] was inactive. Besides, the result in assay [7], in assay [8] and in assay [10] was inactive.
As to `N#Cc1c[nH]cc1-c1cccc2c1OC(F)(F)O2`, the AC50 is 24.5 µM (active) in [1], 20.4 µM (active) in assay [2], 20 µM (active) in [7] and 13.1 µM (active) in [8]. Also, the outcome in [3], in [4] and in assay [5] was inactive.
As for `CC(C)Nc1nc(Cl)nc(NC(C)C)n1`, the result in assay [1], in assay [2], in assay [4], in [5], in assay [7] and in [8] was inactive. Besides, the half-maximal activity concentration (AC50) in assay [3] is 4.2 µM (active).
Consider `OC(c1ccc(Cl)cc1)(c1ccc(Cl)cc1)C(Cl)(Cl)Cl`, for which the AC50 in assay [1] is 30 µM (active); in [2] it was 30.7 µM (active); in assay [3] it was 27.2 µM (active); in [4], 34.4 µM (active); in assay [5] it was 20 µM (active); in [6], 27.9 µM (active). Besides, the values for the AC50 in [7], in [8] and in assay [10] were 15 µM (active), 31.8 µM (active) and 0.806 µM (active), respectively. Also, the compound was classed as inactive in [11] and in [12].
As for `CC(C)C1(C)N=C(c2ncccc2C(=O)O)NC1=O` (stereo not given), the outcome in assay [1], in assay [2], in [3], in assay [4], in assay [5] and in assay [6] was inactive. For the same compound, the outcome in [7], in assay [8] and in assay [13] was inactive.
Regarding `CCOc1cc(C(C)(C)C)ccc1C1COC(c2c(F)cccc2F)=N1` (stereo not given), the AC50 in assay [1] is 20.5 µM (active); in assay [2], 28.5 µM (active); in assay [3], 16.5 µM (active); in assay [4], 36.1 µM (active); in [5] it was 28.9 µM (active); in assay [6], 18.6 µM (active). The AC50 is 11.9 µM (active) in assay [7], 22.1 µM (active) in assay [8] and 7.62 µM (active) in assay [10]. For the same compound, the call in assay [14] was inactive.

What is called AC50 is the concentration giving half of the maximal activity seen.

(Values after PubChem BioAssay (EPA / NIEHS).)
